Holding throughout (test): NCI-60 one-dose screen, 48 h (100 = growth as untreated, 0 = no growth, -100 = all killed)
Holding throughout (conditions): 10 µM

Assay [1] concerns T-47D breast.
Assay [2] deals with BT-549 breast.
Assay [3] has as its system MDA-MB-435 melanoma.
For assay [4], the system named is SW-620 colon.
The subject of assay [5] is MCF7 breast.
Assay [6] relates to KM12 colon.
Assay [7] relates to MDA-MB-468 breast.
The test system of assay [8] is HCC-2998 colon.
Assay [9] relates to HCT-116 colon.

Data on 14 compounds can be found in PubChem BioAssay (NCI).

Compounds without any hit were thinned out: in the full panel of roughly 83,000, 20% have a hit.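 Testing used 96-well plates and a 48-hour single-concentration exposure. Example: -40 means 40% of the starting cells died.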 A number with no mark means an inactive call. Calls of active or inactive are those of the source. How the source made its calls: active means growth percent below 10; inactive means the rest.

As to `COc1cc2c(cc1OC)/C(=C\c1sc(Nc3ccc(O)cc3)nc1O)C(C(=O)O)=N2`, the growth in assay [1] is 46.7%; in assay [2], 57.2%; in assay [3], -77.3% (active); in assay [4], 26.8%; in [5], 12.3%; in assay [6], 20.9%. In [7], the growth was -1.14% (active).
On to `COc1ccc(-c2nc(Nc3ccccc3S(N)(=O)=O)c3ccccc3n2)cc1`, for which the growth in assay [1] is 35.7%; in assay [2] it was 85.8%; in [3], 34.1%; in [4], 8.47% (active); in [5], 9.02% (active); in assay [8], 12%. In addition, the growth is 6.25% (active) in [6] and -13.4% (active) in assay [7].
Consider `CN1C(=O)N(C)C2SC(N/N=C/c3ccccc3)=NC21` (centres undefined), for which the growth in [1] is 69.5%; in assay [2], 58.7%; in assay [3], -13.7% (active); in assay [4], 38.3%; in [5], 41%; in assay [8] it was 81.9%. Also, the growth in assay [6] was 46.7%; in assay [7], 10% (active).
`Cc1ccc(-c2cc(-c3cc4ccccc4nc3Cl)[nH]c(=S)n2)cc1`: the growth was 57.3% in [1]; 7.67% (active) in assay [2]; -1.81% (active) in assay [3]; 78.4% in assay [4]; 47.5% in assay [5]; 77.3% in [8]. Besides, the results for the growth in assay [6] and in assay [7] were 61.6% and 11.7%, respectively.
On to `COc1ccccc1NCc1ccc(CO)n1-c1ccc(C)cc1`, for which the growth is 77.4% in [1]; 101% in assay [2]; 110% in assay [3]; 109% in assay [4]; 85.3% in [5]; 114% in assay [8]. In addition, the growth was 105% in assay [6] and 97.3% in assay [7].
On to `CNC(=O)c1cccc(N2CCc3c2ccc(NC(=O)Nc2ccc(N4CCN(C)CC4)c(C(F)(F)F)c2)c3F)c1`, for which the growth in assay [1] was 94.5%; in [2], 11.6%; in [3], -96.1% (active); in assay [4], -71.7% (active); in assay [5], -79.8% (active); in [8], -94.1% (active). For the same compound, the growth in [6] was -88.1% (active); in assay [7], 90.4%.
As for `CCCCOc1ccc(Nc2nc3ccccc3nc2Nc2ccc(OCCCC)cc2)cc1`, the growth in [1] is 79%; in assay [2], 104%; in assay [3], 88.4%; in assay [4], 96.3%; in assay [5], 75.3%; in [6], 86.8%. Also, in [7], the growth was 73.8%.
With `O=C(CNc1nc(-c2ccccc2)cs1)Nc1ccccc1`, the growth in [1] is -15.3% (active); in assay [2] it was -57.7% (active); in [3], -3.84% (active); in [4], -38.6% (active); in assay [9], 3.71% (active); in assay [8], -94.9% (active). Further, the growth is 2.41% (active) in assay [6] and -78% (active) in assay [7].
As for `CC1(C)CC[C@]2(C(=O)N3CCOCC3)CC[C@]3(C)C(=CC[C@@H]4[C@@]5(C)CC[C@H](NCO)C(C)(C)[C@@H]5CC[C@]43C)[C@H]2C1`, the growth in [1] is -72.4% (active); in [2], -92.2% (active); in assay [3], -96.4% (active); in assay [4] it was -88.8% (active); in assay [5] it was -80.3% (active); in assay [8] it was -78.1% (active). In addition, the growth in assay [6] was -90.5% (active); in assay [7], -97% (active).
As to `Cc1cccc2cc(-c3cc(-c4ccccc4)nc(=S)[nH]3)c(Cl)nc12`, the growth in assay [1] is 72.9%; in assay [2], 53.1%; in assay [3], -6.63% (active); in [4] it was 92%; in assay [5], 68.3%; in assay [8], 93.1%. For the same compound, the growth in assay [6] was 91.4%; in assay [7], 90.6%.
`CN1C(=O)N(C)C2SC(N/N=C/c3ccc(F)cc3)=NC21` (centres undefined): the growth in [1] was 37.9%; in [2] it was 9.3% (active); in [3] it was -28.8% (active); in [4], 30.1%; in assay [5], 21.6%; in assay [8], 69.8%. Besides, the growth in assay [6] is 28.2%.
Turning to `CN1CCN(c2ccc(Nc3nc(N4CCN(S(=O)(=O)c5ccc(Cl)cc5)CC4)c4sccc4n3)cc2)CC1`, the growth is -34.4% (active) in [1]; 64.6% in assay [2]; -100% (active) in [3]; -52.2% (active) in assay [4]; -83.5% (active) in assay [5]; -8.56% (active) in assay [8]. The values for the growth in assay [6] and in assay [7] were -15.3% (active) and -96.7% (active), respectively.
For the compound `CN(C(=O)c1ccc(C(C)(C)C)cc1)c1sc2c(c1C#N)CCC(=O)C2`, the growth in [1] is -40.3% (active); in assay [2], -27.7% (active); in assay [3] it was 14.7%; in assay [4] it was -42.3% (active); in assay [5] it was 25.7%; in assay [8], -4.22% (active). Besides, the growth in [6] is -6.74% (active); in assay [7], -41.4% (active).
For the compound `CCCn1c(=O)c2[nH]c(-c3ccc(OCc4nc5ccccc5[nH]4)cc3)nc2n(CCC)c1=O`, the growth is 59.9% in [1]; 21.1% in [2]; 67% in assay [3]; 46.8% in assay [4]; 17.4% in assay [5]; 64.8% in assay [8]. For the same compound, the figures for the growth in assay [6] and in assay [7] were 63.8% and 23.6%, respectively.
